# Source: PubChem BioAssay (NCATS)
# Unmarked numbers belong to inactive results. Inconclusive results are not listed. The source made the active and inactive calls. Unless noted, calls come from the whole dose curve; as a rule, active = well fitted curve in either direction with a large enough effect (not every such curve was filed as active); inconclusive = small, poorly fitted or top-dose-only effect, or another doubt; inactive = flat fitted curve, though single readings scatter.
# Legend:
# [1] = target: Lysosomal acid glucosylceramidase (Homo sapiens) (UniProt P04062); assay: Glucocerebrosidase-p2 (AID 348; in the data active = potency below about 10 µM; note: potency is the fitted concentration of half-maximal effect); details: purified GBA, blue fluorogenic substrate, 40 min
# Chain of Lysosomal acid glucosylceramidase (Homo sapiens) (P04062 whole entry, looked up): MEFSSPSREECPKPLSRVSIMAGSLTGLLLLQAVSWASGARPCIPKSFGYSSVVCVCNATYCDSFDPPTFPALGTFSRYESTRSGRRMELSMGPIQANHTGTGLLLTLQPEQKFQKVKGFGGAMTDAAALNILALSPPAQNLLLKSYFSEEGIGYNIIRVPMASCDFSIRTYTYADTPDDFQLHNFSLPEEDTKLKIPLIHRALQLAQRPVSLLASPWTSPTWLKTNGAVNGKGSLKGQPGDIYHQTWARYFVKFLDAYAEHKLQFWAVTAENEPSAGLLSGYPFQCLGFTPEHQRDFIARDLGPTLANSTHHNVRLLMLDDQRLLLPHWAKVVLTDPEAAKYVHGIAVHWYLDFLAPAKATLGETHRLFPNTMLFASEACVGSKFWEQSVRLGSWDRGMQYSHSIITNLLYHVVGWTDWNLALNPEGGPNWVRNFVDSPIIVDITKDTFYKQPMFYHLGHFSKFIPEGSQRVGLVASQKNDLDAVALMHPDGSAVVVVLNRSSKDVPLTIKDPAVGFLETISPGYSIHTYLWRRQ
# How it was run: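 Normal human glucocerebrosidase (0.2 nM) with blue fluorogenic substrate (80 uM final) in citrate/phosphate pH 5.9 with 10mM sodium taurocholate, 0.01% tween-20; 40 min RT, NaOH/glycine stop; fluorescence Ex 365/Em 440; AC50 from a titration from 0.6 nM upwards.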
# [2] = AP1 Signaling Pathway (AID 357); details: ME-180 AP-1-bla reporter, EGF-induced, beta-lactamase ratio, 5 h; at 7.69 µM (top of the series) unless noted;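 note: ME-180 reporter cells stimulated with EGF at its EC50 level; % is set by controls: 0 for no effect and ±100 for the full control effect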
# How it was run: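 First, ME-180 AP-1-bla cells were cultured overnight at 37 °C in low-serum Opti-MEM. Next, titrated compounds with EC50 EGF were incubated 5 hours. Finally, CCF4 was added for 2.5 hours and the 460/530 nm ratio recorded.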
# [3] = target: Cytochrome P450 1A2 (Homo sapiens) (UniProt P05177); assay: p450-cyp1a2 (AID 410; calls by dose curve; note: potency is the fitted concentration of half-maximal effect;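 for activity change, negative = inhibition: -100% = full effect of reference inhibitor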); details: recombinant CYP1A2, luciferin-ME demethylation, luminescence; series mostly up to 11.4 µM
# Chain of Cytochrome P450 1A2 (Homo sapiens) (P05177 whole entry, looked up): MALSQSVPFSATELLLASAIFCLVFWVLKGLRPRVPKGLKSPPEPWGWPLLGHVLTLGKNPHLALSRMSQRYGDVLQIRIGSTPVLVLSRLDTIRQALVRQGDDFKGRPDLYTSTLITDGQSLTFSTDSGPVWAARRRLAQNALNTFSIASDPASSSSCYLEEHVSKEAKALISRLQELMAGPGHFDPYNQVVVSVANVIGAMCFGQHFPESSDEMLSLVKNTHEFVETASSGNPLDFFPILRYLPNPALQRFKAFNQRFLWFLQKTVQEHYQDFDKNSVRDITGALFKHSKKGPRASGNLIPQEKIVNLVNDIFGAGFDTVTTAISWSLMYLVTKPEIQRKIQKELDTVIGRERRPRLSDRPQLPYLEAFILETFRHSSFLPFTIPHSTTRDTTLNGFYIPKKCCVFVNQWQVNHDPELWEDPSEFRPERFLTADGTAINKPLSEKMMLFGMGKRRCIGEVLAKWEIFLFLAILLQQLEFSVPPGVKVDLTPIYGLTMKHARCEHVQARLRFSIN
# How it was run: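 20nM CYP1A2, 100uM Luciferin-ME (=Km), 100mM KPO4; cpd 10 min RT; +NADPH regen, 60 min RT; stop/detect 20 min; luminescence. Normalized to furafylline 57 uM = full inhibition.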
# [4] = NFAT Signaling Pathway (AID 444); details: Jurkat NFAT-bla M1, carbachol, beta-lactamase ratio, 5 h; at 7.69 µM (top of the series) unless noted;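 note: carbachol stimulus at about its EC50 of 1 µM final; % is set by controls: 0 for no effect and ±100 for the full control effect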
# How it was run: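 Read-out: CCF4 FRET ratio (460 nm/530 nm) after 1 h RT dye loading, used for %activity and AC50 from titration series. Cells: Jurkat NFAT-β-lactamase/M1 line, treated with compound plus 1 uM carbachol for 5 h, 37 °C.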
# [5] = Stat Signaling Pathway (AID 446); details: ME-180 (cervical carcinoma) SIE beta-lactamase reporter, IL-6 stimulated, 5 h; at 7.69 µM (top of the series) unless noted;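 note: ME-180 cervical cancer cells given 40 pM IL-6 alongside compound; SIE-controlled beta-lactamase reporter measured as 460/530 nm FRET emission ratio; % is set by controls: 0 for no effect and ±100 for the full control effect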
# How it was run: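 Compound effects on IL-6-induced STAT reporter activity were measured in ME-180 cells. After overnight culture, cells were co-treated with 40 pM IL-6 for 5 hrs before beta-lactamase substrate loading at room temperature.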
# [6] = target: Glucocorticoid receptor (Homo sapiens) (UniProt P04150); assay: GR-GFP Redistribution (AID 450;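 active = compounds whose dose series gives a full or clear partial fitted curve of increased nuclear translocation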; note: potency is the fitted concentration of half-maximal effect); details: U2OS GR-GFP nuclear translocation, laser cytometry, 2 h
# Chain of Glucocorticoid receptor (Homo sapiens) (P04150 whole entry, looked up, the tested form may be a part): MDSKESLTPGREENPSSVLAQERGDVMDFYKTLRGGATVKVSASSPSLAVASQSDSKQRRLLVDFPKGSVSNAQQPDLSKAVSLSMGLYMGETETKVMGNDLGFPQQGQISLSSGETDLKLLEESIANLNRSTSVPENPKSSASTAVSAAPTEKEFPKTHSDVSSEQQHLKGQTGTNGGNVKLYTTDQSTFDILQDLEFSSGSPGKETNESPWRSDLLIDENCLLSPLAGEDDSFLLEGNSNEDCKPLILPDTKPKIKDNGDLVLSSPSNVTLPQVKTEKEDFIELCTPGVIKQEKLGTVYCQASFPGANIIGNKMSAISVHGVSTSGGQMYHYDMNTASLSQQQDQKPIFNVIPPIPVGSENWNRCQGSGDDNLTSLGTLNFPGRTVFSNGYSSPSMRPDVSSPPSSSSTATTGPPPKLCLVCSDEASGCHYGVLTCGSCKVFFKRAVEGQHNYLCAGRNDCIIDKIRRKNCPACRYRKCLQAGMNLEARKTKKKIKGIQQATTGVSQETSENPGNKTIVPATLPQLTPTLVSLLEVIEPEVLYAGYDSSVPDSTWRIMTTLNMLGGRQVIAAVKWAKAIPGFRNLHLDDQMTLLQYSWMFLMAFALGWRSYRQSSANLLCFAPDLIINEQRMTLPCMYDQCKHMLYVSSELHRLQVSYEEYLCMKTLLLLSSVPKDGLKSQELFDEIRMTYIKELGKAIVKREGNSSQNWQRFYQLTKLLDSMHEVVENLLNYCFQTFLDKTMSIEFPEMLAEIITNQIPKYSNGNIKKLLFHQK
# [7] = target: Glucocorticoid receptor (Homo sapiens) (UniProt P04150); assay: GR-EFC Redistribution (AID 451; calls by dose curve; note: potency is the fitted concentration of half-maximal effect); details: CHO-K1 GR-EFC translocation, beta-gal luminescence, 2 h
# How it was run: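 Translocation of GR-ED fusion to nuclear EA restores b-gal, read by luminescence after 1 h room-temperature detection. Engineered CHO-K1 biosensor cells, 1,000/well, exposed 2 h at 37 C to titrations up to 46 uM final.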
# [8] = target: Mitogen-activated protein kinase 10 (Mus musculus) (UniProt Q61831); assay: JNK3 AlphaScreen Assay (AID 530); details: JNK3 lysate, c-Jun phosphorylation; series mostly up to 11.4 µM;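 note: kinase came from lysate of stimulated human HepG2 cells; signal reports phosphorylation of biotinylated GST-cJun 1-79 at Ser73 with 10 µM ATP; % is set by controls: 0 for no effect and ±100 for the full control effect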
# How it was run: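 Kinase buffer: 20 mM Tris-HCl pH 7.6, 10 mM MgCl2, 1 mM DTT, 0.1 mM Na3VO4, 0.01% Tween-20; ATP 10 uM. Substrate biotin-GST-cJun(1-79), enzyme from activated HepG2 lysates. Detection by Ser73 phospho-antibody AlphaScreen.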
# [9] = target: 3',5'-cyclic-AMP phosphodiesterase 4B (Homo sapiens) (UniProt Q07343); assay: qHTS Assay for Inhibitors of PDE-IV (AID 607; active = well fitted activation curve with a large enough effect in the main read-out, with a control signal flat, not every such curve was filed as active; note: % of control where 0% means no effect); details: HEK293 ACTOne CNG channel cells, membrane potential fluorescence; series mostly up to 22.9 µM
# Chain of 3',5'-cyclic-AMP phosphodiesterase 4B (Homo sapiens) (Q07343 whole entry, looked up): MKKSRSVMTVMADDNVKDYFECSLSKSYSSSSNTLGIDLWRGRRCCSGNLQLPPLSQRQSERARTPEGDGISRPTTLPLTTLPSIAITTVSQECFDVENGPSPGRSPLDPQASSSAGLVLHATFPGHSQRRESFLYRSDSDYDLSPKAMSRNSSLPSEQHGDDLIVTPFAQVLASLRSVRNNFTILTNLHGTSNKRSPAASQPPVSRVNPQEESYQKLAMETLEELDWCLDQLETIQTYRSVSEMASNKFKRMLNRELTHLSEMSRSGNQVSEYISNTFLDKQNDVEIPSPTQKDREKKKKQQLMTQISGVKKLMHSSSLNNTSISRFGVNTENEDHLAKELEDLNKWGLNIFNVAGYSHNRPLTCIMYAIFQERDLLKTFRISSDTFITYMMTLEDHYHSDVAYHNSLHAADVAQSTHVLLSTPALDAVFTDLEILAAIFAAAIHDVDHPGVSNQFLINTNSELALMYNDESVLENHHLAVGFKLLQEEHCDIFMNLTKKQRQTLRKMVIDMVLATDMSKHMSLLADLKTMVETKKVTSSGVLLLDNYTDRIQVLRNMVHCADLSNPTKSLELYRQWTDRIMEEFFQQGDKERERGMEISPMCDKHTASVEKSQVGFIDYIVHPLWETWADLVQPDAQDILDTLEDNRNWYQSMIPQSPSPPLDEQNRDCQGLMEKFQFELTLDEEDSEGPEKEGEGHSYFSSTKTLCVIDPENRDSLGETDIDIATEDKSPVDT
# How it was run: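 ACTOne HEK293 cells carry a modified cAMP-gated CNG channel and express endogenous PDE4; plated 1000 cells/well, compounds up to 22.9 uM final. Membrane-potential dye fluorescence (ex 535/em 590) was read; parental cells received 10 uM forskolin + 100 uM RO 20-1724.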
SMILES,Potency [1],"activity change, negative = inhibition [2]",Potency [3],"activity change, negative = inhibition [4]","activity, negative = inhibition [5]",Potency [6],Potency [7],Potency [8],Potency [9],"activity change, negative = inhibition [3]"
c1cncc(-c2cc(-c3cc(-c4cccnc4)n[nH]3)[nH]n2)c1,> 11.4 µM,4.4%,0.501 µM (active),14%,-1.32%,> 46 µM,> 9.22 µM,inactive,inactive,–
COc1cc(C)cc(OC)c1/C=C\C(=O)O,> 11.4 µM,12.4%,inactive,8.76%,7.32%,> 46 µM,> 9.22 µM,inactive,inactive,–
Clc1ccc2c(NCCNc3ccnc4cc(Cl)ccc34)ccnc2c1,> 11.4 µM,-4.82%,5.01 µM (active),4.01%,9.24%,> 46 µM,> 9.22 µM,inactive,inactive,–
Cc1nc(CN2CCCCC2)c(O)c(=O)[nH]1,> 11.4 µM,-7.91%,inactive,12.6%,-9.62%,> 46 µM,> 9.22 µM,inactive,inactive,–
CC1(C)O[C@H]2[C@@H](c3[nH]nc4c(=O)[nH]c(=O)[nH]c34)OC[C@H]2O1,> 11.4 µM,8.08%,inactive,-14.8%,8.45%,> 46 µM,> 9.22 µM,inactive,inactive,–
O=C1CCC(c2ccccc2)(c2ccccc2)CC1,> 11.4 µM,5.18%,inactive,-2.6%,1.75%,> 46 µM,> 9.22 µM,inactive,inactive,–
O=C(O)[C@@H]1CCCN1Cc1c[nH]c2ccccc12,> 11.4 µM,6.54%,inactive,6.95%,3.95%,> 46 µM,> 9.22 µM,inactive,inactive,–
C[C@H](CCC(=O)O)[C@H]1CC[C@]2(C)[C@@H]3C(=O)C[C@H]4C(C)(C)[C@@H](O)CC[C@]4(C)[C@H]3C(=O)C[C@@]12C,> 11.4 µM,4.2%,inactive,21.4%,8.37%,> 46 µM,> 9.22 µM,inactive,inactive,–
CCN(CC)C[C@@H](O)c1ccc2ccc3ccccc3c2c1,> 11.4 µM,15.5%,0.794 µM (active),16.1%,13.3%,> 46 µM,> 9.22 µM,inactive,inactive,–
O=C(O)c1c[nH]c2cc(OCc3ccccc3)ccc2c1=O,> 11.4 µM,-8.18%,inactive,5.14%,-8.65%,> 46 µM,> 9.22 µM,inactive,inactive,–
CC1(C)[C@@H]2CC[C@]1(C)[C@@H](OC(=O)/C=C\c1ccccc1)C2,> 11.4 µM,5.51%,–,-17.9%,21.7%,> 46 µM,> 9.22 µM,inactive,inactive,-3.4% [at 2.29 µM]
CN(C)CCOC(=O)c1ccc(N)cc1,> 11.4 µM,4.6%,inactive,-0.262%,-3.48%,> 46 µM,> 9.22 µM,inactive,inactive,–
NCC(=O)Nc1ccc(Cl)cc1C(=O)c1ccc[nH]1,> 11.4 µM,-2.05%,3.16 µM (active),-24.8%,-3.02%,> 46 µM,> 9.22 µM,inactive,inactive,–
CC1CCC(O)([C@](C)(C(=O)O)c2ccccc2)CC1 (some centres undefined),> 11.4 µM,-5.12%,inactive,-26.7%,-1.34%,> 46 µM,> 9.22 µM,inactive,inactive,–
O=C1c2cc([N+](=O)[O-])ccc2-c2ccc3c4ccc5c6c(ccc(c7ccc1c2c73)c64)C(=O)c1cc([N+](=O)[O-])ccc1-5,> 11.4 µM,0.115%,0.794 µM (active),21.7%,9.03%,> 46 µM,> 9.22 µM,inactive,inactive,–
Nc1ncnc2c1ncn2[C@H]1O[C@@H](C(=O)OCCO)[C@@H](O)[C@H]1O,> 11.4 µM,1.75%,inactive,21.4%,25.7%,> 46 µM,> 9.22 µM,inactive,inactive,–

SMILES,Potency [1],"activity change, negative = inhibition [2]",Potency [3],"activity change, negative = inhibition [4]","activity, negative = inhibition [5]",Potency [6],Potency [7],Potency [8],Potency [9],"activity change, negative = inhibition [3]"
O[C@]1(c2ccccc2)c2ccccc2NC2=NCCN21,> 11.4 µM,12.3%,inactive,-13.7%,4.27%,> 46 µM,> 9.22 µM,inactive,inactive,–
CC1(C)OC[C@@H]2O[C@H](n3cnc4c(N)nc(Cl)nc43)[C@@H](OS(C)(=O)=O)[C@@H]2O1,> 11.4 µM,-1.96%,–,-7%,-0.333%,> 46 µM,> 9.22 µM,inactive,inactive,-14.5% [at 2.29 µM]
C/C(=N/NS(=O)(=O)c1ccc(C)cc1)P(=O)(O)O,> 11.4 µM,1.2%,inactive,7.41%,6.08%,> 46 µM,> 9.22 µM,inactive,inactive,–
NS(=O)(=O)c1ccc(N=Nc2c(O)c(C(=O)O)cc3ccccc23)cc1,> 11.4 µM,1.12%,inactive,3.68%,5.99%,> 46 µM,> 9.22 µM,inactive,inactive,–
Nc1nc(N)c2[nH]cnc2n1 (tested in a mixture with another compound),> 11.4 µM,4.54%,–,20.2%,4.45%,> 46 µM,> 9.22 µM,inactive,inactive,-5.5% [at 2.29 µM]
OCCSCc1ccccc1,> 11.4 µM,2.72%,inactive,3.48%,4.23%,> 46 µM,> 9.22 µM,inactive,inactive,–
Clc1ccc(C=Nc2ccc3c(c2)Cc2ccccc2-3)c(Cl)c1,> 11.4 µM,3.71%,0.794 µM (active),23.1%,12.8%,> 46 µM,> 9.22 µM,inactive,inactive,–
ClC(Cl)(Cl)C(N1CCN(c2ccccc2)CC1)N1CCN(c2ccccc2)CC1,> 11.4 µM,-0.388%,–,-2.17%,-6.12%,> 46 µM,> 9.22 µM,inactive,inactive,-14.9% [at 2.29 µM]
CC(C)(N)C(=O)N[C@@H]1C(=O)N2[C@@H]1SC(C)(C)[C@H]2C(=O)O,> 11.4 µM,-6.43%,–,-0.727%,-0.982%,> 46 µM,> 9.22 µM,inactive,inactive,4.4% [at 2.29 µM]
O=S(=O)(O)[C@@H](CO)c1ccccc1 (tested in a mixture with another compound),> 11.4 µM,-0.645%,–,3.56%,-7.29%,> 46 µM,> 9.22 µM,inactive,inactive,-1.9% [at 2.29 µM]
O=C(O)c1cc2c(cc1S(=O)(=O)O)[C@H]1[C@@H]([C@H]3[C@H]2[C@@]2(Cl)C(Cl)=C(Cl)[C@]3(Cl)C2(Cl)Cl)[C@]2(Cl)C(Cl)=C(Cl)[C@@]1(Cl)C2(Cl)Cl,> 11.4 µM,5.22%,inactive,0.12%,-4.58%,> 46 µM,> 9.22 µM,inactive,inactive,–
c1ccc2c(c1)C(=Nc1ccc(N=C3c4ccccc4-c4ccccc43)cc1)c1ccccc1-2,> 11.4 µM,-0.81%,–,10.5%,4.55%,> 46 µM,> 9.22 µM,inactive,inactive,-19.6% [at 2.29 µM]
Nc1ncnc2c1ncn2C[C@@H](O)C(=O)O,> 11.4 µM,8.44%,inactive,2.36%,-0.0646%,> 46 µM,> 9.22 µM,inactive,inactive,–
OCCn1cnc2c(SCc3ccccc3)ncnc21,> 11.4 µM,-4.68%,3.16 µM (active),1.04%,-1.73%,> 46 µM,> 9.22 µM,inactive,inactive,–
O=C(O)[C@@H]1[C@@H]2C[C@@H]3[C@@H](OC(=O)[C@@H]31)[C@H]2Br,> 11.4 µM,4.57%,inactive,-26.7%,5.86%,> 46 µM,> 9.22 µM,inactive,inactive,–
